The values below come from patent US20140271602, “NUCLEOTIDE-SPECIFIC RECOGNITION SEQUENCES FOR DESIGNER TAL EFFECTORS” (THE BROAD INSTITUTE INC., published 2014).

In the test the target is T1, TALE2-NN (CACNA1C site 2 activator) (Xanthomonas (engineered), UniProt P14727 SEQ:1-983).
T1 chain: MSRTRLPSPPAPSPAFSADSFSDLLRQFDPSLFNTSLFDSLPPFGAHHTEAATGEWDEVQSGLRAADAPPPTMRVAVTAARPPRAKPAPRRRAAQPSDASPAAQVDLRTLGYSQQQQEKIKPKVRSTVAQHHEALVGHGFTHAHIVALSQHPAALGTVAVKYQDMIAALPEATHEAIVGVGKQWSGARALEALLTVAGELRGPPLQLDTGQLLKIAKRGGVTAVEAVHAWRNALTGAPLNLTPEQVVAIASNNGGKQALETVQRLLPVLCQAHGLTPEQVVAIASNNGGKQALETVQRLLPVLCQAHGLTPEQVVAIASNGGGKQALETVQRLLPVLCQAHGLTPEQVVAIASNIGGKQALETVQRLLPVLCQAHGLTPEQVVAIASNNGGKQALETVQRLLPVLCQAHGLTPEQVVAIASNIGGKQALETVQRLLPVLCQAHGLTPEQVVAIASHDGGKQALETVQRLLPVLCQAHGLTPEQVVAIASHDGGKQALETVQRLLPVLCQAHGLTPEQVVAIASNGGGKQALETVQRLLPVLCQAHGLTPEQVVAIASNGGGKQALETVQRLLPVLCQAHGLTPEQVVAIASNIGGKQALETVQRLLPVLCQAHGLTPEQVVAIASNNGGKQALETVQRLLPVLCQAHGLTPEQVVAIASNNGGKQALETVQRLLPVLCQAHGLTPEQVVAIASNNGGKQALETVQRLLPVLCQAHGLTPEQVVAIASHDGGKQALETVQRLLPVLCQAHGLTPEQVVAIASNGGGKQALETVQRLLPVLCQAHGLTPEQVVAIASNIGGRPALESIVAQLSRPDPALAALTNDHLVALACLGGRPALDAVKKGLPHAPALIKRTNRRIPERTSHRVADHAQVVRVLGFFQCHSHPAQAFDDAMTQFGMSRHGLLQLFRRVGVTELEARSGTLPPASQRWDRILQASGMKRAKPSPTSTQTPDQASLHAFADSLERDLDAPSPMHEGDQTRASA
The experiment in a line: cell_activity; luciferase reporter. Particulars: tags: VP64, 2A-GFP; dsDNA, one strand shown. The protocol: TALEs using NN, NK, NH, and HN as the G-targeting RVD were synthesized to target two distinct 18 bp target sites in the human CACNA1C locus. Changes in mRNA are measured using qRT-PCR as described previously. VP64, VP64 transcription activation domain. All results are collected from three independent experiments in HEK 293FT cells. Error bars indicate s.e.m.; n=3. FIG. 19(b) discloses SEQ ID NOS 63 and 62, respectively, in order of appearance.
To determine whether NH and HN are suitable replacements for NN as the G-specific RVD, specificity and activity strength of NN, NK, NH, and HN were directly compared. Two 18 bp targets within the CACNA1C locus in the human genome were chosen and four TALEs for each target were constructed, using NN, NK, NH, or HN as the G-targeting RVD (FIG. 19a). […] For each CACNA1C target site, four luciferase reporters were constructed: wild type genomic target, and wild type target with 2, 4, or all guanines mutated into adenines (FIG. 19a, G-to-A reporters), and compared the activity of each TALE using these reporters (FIG. 19a). […] Thus, focus was placed on the RVDs NN, NK, and NH in subsequent experiments to assess their usefulness in modulating transcription at endogenous human genome targets.
(In a reporter assay the amount or activity of a reporter protein is the signal.)
For the sequence TAATAGACCTTAGGGCTA, the binding signal was 21.8 % reduction vs wild-type site.
